Source: ChEMBL document CHEMBL4513160, “CO-ADD screening of MMV (CH) - Small Polar Library”
Screen size: about 23,000 compounds; about 30 (0.1%) showed an effect of 50% or more. This is one part of a sample in which strong results are shown more often than they occur. Potency and affinity values are given separately.

system: Pseudomonas aeruginosa; details: Concentration 300 ug.mL-1; ASSAY_TEST Inhibition of Bacterial Growth; detection method Absorption (OD600); MEDIA CAMHB; plate type 384well; NBS; CORNING #3640; time 18 hr

Row | SMILES | Inhibition [%]
1 | CNCCC1CCCO1 (stereo not given) | 6.91
2 | CNC1CC(=O)N(Cc2ccccc2)C1=O (stereo not given) | -1.73
3 | CC1(C)C[S+]([O-])CCN1C(=O)c1cccc(F)c1Cl (stereo not given) | 17.16
4 | CCN(CC)C(=O)[C@@H]1C[C@@H](N)CN1C(=O)CS(C)(=O)=O | 7.51
5 | Nc1ncn(S(=O)(=O)c2ccccc2)n1 | -6.3
6 | Cc1n[nH]cc1CNCc1ccc(-n2ccnc2)nc1 | 0.04
7 | O=C(CC1CCCN1)c1ccco1 (stereo not given) | 24.64
8 | CC(O)C(=O)NC(N)=O (stereo not given) | 10.69
9 | O=c1ccoc2ccc(F)cc12 | 24.86
10 | CCCn1cnnc1CNCC(=O)Nc1cnccn1 | 7.89
11 | CNC(=O)NC(=O)C(C)N1CCN(c2nccs2)CC1 (stereo not given) | 0.51
12 | CCCc1nnc(N2CCC3(CC2)OCC(C)O3)s1 (stereo not given) | -23.27
13 | CC(C)NC(=O)c1cn(Cc2ccc(Cl)cc2)nn1 | 37.8
14 | CCOC(=O)CNC(=O)N1CCn2cccc2C1C (stereo not given) | -25.66
15 | O=C(Cc1ccsc1)N[C@@H]1CCOC[C@H]1OCCO | 1.98
16 | c1ccc(C2=NN=C(NC3CC3)SC2)cc1 | 6.85
17 | O=C(Cc1cccc(O)c1)NCCn1cc(Cl)cn1 | -17.42
18 | COc1cc(C(=O)N[C@@H]2CC[C@@H](N)C2)ccc1F | 12.15
19 | N[C@@H]1CCOc2c(F)ccc(F)c21 | 32.11
20 | CC(Sc1ccccc1Cl)C(=O)NCC(=O)N(C)C (stereo not given) | 4.5
21 | CCC(c1ccc(F)cc1)N1CC[S+]([O-])CC1 (stereo not given) | 11.41
22 | NS(=O)(=O)N(Cc1cccnc1)Cc1ccco1 | 8.52
23 | COCCNCC(=O)Nc1cccc(CSC)c1 | 7.12
24 | CCn1nc(C)c(CN2CCCCC(N)C2)c1C (stereo not given) | 14.9
25 | O=C(CCN1CCC(CO)CC1)Nc1ccccc1F | 3.62

Row | SMILES | Inhibition [%]
26 | Cc1noc(CN2CCN(S(C)(=O)=O)CC2)n1 | -16.86
27 | CCS(=O)(=O)c1cncnc1N | 19.95
28 | Cc1noc(C)c1CCC(=O)NC(C)c1ccccn1 (stereo not given) | -45.2
29 | Cc1cc(C)cc(N2CCNCC2=O)c1 | 2.16
30 | NC(=O)C1=NOC(CNCc2ccccc2Cl)C1 (stereo not given) | 23
31 | Cc1cc(C(=O)N[C@@H]2CCOC[C@H]2O)sc1C | 10.73
32 | COc1ccc2[nH]c(CCCN)nc2c1 | 28.12
33 | N[C@H]1CCCNC1=O | 19.57
34 | CCc1nc(CNC(=O)C2CCCO2)cs1 (stereo not given) | 6.65
35 | CCS(=O)(=O)NC1CCN(C(=O)c2cccc(F)c2)C1 (stereo not given) | 13
36 | Cc1noc(CN(C)CCC2CCOCC2)n1 | -10.62
37 | O=C(NCc1ccc2c(c1)OCCCO2)c1cscn1 | 14.64
38 | NC1CC(=O)Nc2ccccc21 (stereo not given) | 18.18
39 | CC(C)C[C@@H](N)C(=O)NCc1ccc2nsnc2c1 | 6.42
40 | CC(C)C(=O)NC1CCCNC1 (stereo not given) | -0.49
41 | N#Cc1ccc(NCc2ccccc2F)nc1 | 16.68
42 | Cn1cnnc1CCNC(=O)c1cc(Cl)c(Cl)n1C | 15.17
43 | COCCC(=O)c1ccc(F)cc1 | 19.26
44 | CCN1CCCC1CNC(=O)c1c[nH]nn1 (stereo not given) | 16.01
45 | Cc1cc(C)cc(NC(=O)CNCCCO)c1 | 5.1
46 | NC1CCCc2c(F)cccc21 (stereo not given) | 23.88
47 | Fc1ccc2nc(N3CCCNCC3)oc2c1F | 33.45
48 | Cc1n[nH]c(C)c1NC(=O)C(C)CN (stereo not given) | 18.11
49 | CN(Cc1ccc2c(c1)OCO2)C(=O)c1cncs1 | 25.32
50 | COC(=O)c1ccc(=O)n(CC(=O)NCCC(C)C)c1 | 4.64

Row | SMILES | Inhibition [%]
51 | O=C(NCCOc1ncccc1Cl)c1cscn1 | 13.9
52 | COc1ccc(CN2C[C@H](O)[C@@H](N(C)C)C2)c(C)c1C | 27.33
53 | Cc1cc(C(=O)N2C[C@H](C3CC3)[C@@H](N)C2)ccc1O | 1.32
54 | CC1CCN(CCNC(=O)c2cnccn2)CC1 | -12.84
55 | CNCCN1CCOC(C)(C)C1 | 9.7
56 | NS(=O)(=O)c1ccc(NC(=O)Cn2ccnc2)cc1 | 5.95
57 | Cc1cc(C(=O)O)cc(N2C[C@H](C3CC3)[C@@H](N)C2)n1 | -2.3
58 | CC(SCCN1CCOCC1)C(=O)N(C)C(C)C (stereo not given) | 5.48
59 | N#Cc1ccc(Br)o1 | 8.03
60 | Cc1cccc(C)c1-n1nnnc1SCC(N)=O | 21.56
61 | CNC(=O)C1CCN(CCCOc2ccccc2)CC1 | 24.15
62 | CCCNC(=O)CCNC(=O)NCC | 0.02
63 | CCc1ccc(C(=O)NC2CNC[C@@H]2OC)o1 (stereo not given in full) | 36.32
64 | NCC1(CCO)CCOC1 (stereo not given) | 6.83
65 | COc1cccc(-c2ccc(CNS(N)(=O)=O)cc2)c1 | 23.3
66 | O=C(NCC1CCNCC1)c1ccncc1 | 12.69
67 | CCN(CCn1cccn1)C(=O)CNC(=O)N(C)C | -8.78
68 | CCN(c1ccccc1)S(N)(=O)=O | 5.95
69 | COc1c(C)cnc(CNC(=O)CSC)c1C | 1.37
70 | CN1CCC(NC(=O)CSCc2cccs2)CC1 | 12.03
71 | CNC(=O)NC1CN(C(=O)OC(C)(C)C)C1 | -6.26
72 | CN(C)CCCOc1cccc(CN2CC(O)C2)c1 | 2
73 | OC1(CNCc2ccccn2)CCc2ccccc21 (stereo not given) | 24.9
74 | Cc1c(Cl)cccc1C(=O)NC(C)c1nnnn1C (stereo not given) | 8.95
75 | Cc1cc(N(C)C)n2nccc2n1 | -18.53

Row | SMILES | Inhibition [%]
76 | CCN(CC)C(=O)COc1ccc(C(C)=O)c(F)c1 | 4.67
77 | COc1cn(C)c(C(=O)NCc2ccco2)cc1=O | 21.6
78 | CC(=O)c1ccc(CNc2nccnc2C#N)nc1C | 14.58
79 | Cc1nc(C2CCN(C(=O)c3cn[nH]c3)CC2)no1 | -1.22
80 | NC1CCC(NC(=O)c2ccnc(C3CC3)n2)CC1 (stereo not given) | 4.44
81 | CN1CCC(CCNS(C)(=O)=O)CC1 | -4.45
82 | CCCc1noc(C(C)Nc2cccc(C(N)=O)c2)n1 (stereo not given) | 24.66
83 | O=S1(=O)CCC(NCc2csc(-c3ccccn3)n2)C1 (stereo not given) | 17.32
84 | CCC1CN(Cc2ccnc(N)c2)CCO1 (stereo not given) | 4.62
85 | COCCNC(=O)CNC(=O)c1cc(C)cc(C)c1Br | 7.79
86 | CNCCCNC(=O)CCc1ccsc1 | -24.67
87 | CCC(C)NC(=O)NCc1ccc(-n2ccnc2)nc1 (stereo not given) | 14.1
88 | CN1CCN(C(=O)C2COc3ccccc3O2)CC1=O (stereo not given) | 3.72
89 | Cc1ccccc1CNc1nnc(CO)s1 | 26.98
90 | CC1(CO)COCCN1Cc1ccccc1 (stereo not given) | 11.96
91 | Cc1cccc(C(=O)Nc2nnn(C)n2)c1 | 2.82
92 | Cc1n[nH]c(C)c1S(=O)(=O)N1CCN(C)CC1 | 33.93
93 | CCNC(=O)Nc1c[nH]nc1C1CCCNC1 (stereo not given) | 15.62
94 | NS(=O)(=O)NCC1CCCN(CCC2CCCC2)C1 (stereo not given) | 13.03
95 | Cc1nc(CN2CCC(O)(CN3CCCC3)CC2)c[nH]1 | 20.39
96 | O=C(C1CCCO1)N1CCN(c2cc(Br)ccn2)CC1 (stereo not given) | 3.3
97 | c1ccc(-c2nc3c([nH]2)CCNC3)cc1 | 7.84
98 | CNC(=O)CN1CCCC(CO)(CC=C(C)C)C1 (stereo not given) | 20.92
99 | N#Cc1ccc(CN2CCC3(CCC3O)CC2)cc1 (stereo not given) | 20.3
100 | Cc1ocnc1C(=O)NCCNC(=O)c1cccnc1 | 1.53
